Consider twelve molecules from PMC5540273 (PLoS ONE, 2017).

SMILES strings stand for the structures.
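Further: KINOMEscan kinase panel screen.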

In the experiment the test system is T1, MEK3.
T1 construct: gene MAP2K3
The note with it: concentration: 1 μM,replicates: in singlicate; n = 1.
Regarding `Cl.Cl.Nc1nc(-c2ccc3c(N)n[nH]c3c2)cc(N2CCCC(NC(=O)c3ccccc3)C2)n1` (stereo not drawn) [GSK2286775], the “%Inh” value is recorded as 6%.

With `CC(C)Nc1cc(-c2ccc3c(N)n[nH]c3c2)nc(N)n1` [GSK2221681], the “%Inh” value was 0%.

`COc1ccc(C[C@@H](CN)NC(=O)c2cc(Br)c(-c3ccnc4[nH]ccc34)s2)cc1.Cl.Cl` [GSK1389063]: the “%Inh” value came to 95.2%.

In the case of `C[C@H]1Oc2cc(cnc2N)-c2c(nn(C)c2C#N)CN(C)C(=O)c2ccc(F)cc21`, the “%Inh” value is reported as 83%.

Turning to `Cc1ccc2c(-c3ccncc3)c(-c3ccc(F)cc3)nn2c1.Cl` [GW461484], the “%Inh” value is 0%.

Regarding `C=CC(=O)Nc1cc2c(Nc3ccc(F)c(Cl)c3)ncnc2cc1OCCCN1CCOCC1` [GW781483], the “%Inh” value is 7%.

Regarding `CNC(=O)c1ccccc1Sc1ccc2c(/C=C/c3ccccn3)n[nH]c2c1`, the “%Inh” value came to 0%.

As to `C[C@@H](Oc1cc(-c2cnn(C3CCNCC3)c2)cnc1N)c1c(Cl)ccc(F)c1Cl`, the “%Inh” value came to 18%.

On to `CCN(CC)CCOc1ccc(Nc2ncc3cc(-c4c(Cl)cccc4Cl)c(=O)n(C)c3n2)cc1` [SB-601273], for which the “%Inh” value is on record as 38%.

With `CN(C)CCOc1ccc(-c2cc(-c3c[nH]nc3-c3ccccn3)ccn2)cc1` [GW835314], the “%Inh” value stood at 11%.

With `Cl.Oc1cc(-c2nc(-c3ccccc3)[nH]c2-c2ccncc2)ccc1Cl` [SB-386023], the “%Inh” value is 7%.

With `CC(C)N1C(=O)Cc2cc(Nc3ncc(C(F)(F)F)c(NCc4cccc(S(C)(=O)=O)c4)n3)ccc21`, the “%Inh” value was determined as 51%.
